One assay concerns 3D7. Nature of the assay: qHTS profiling for inhibitors of Plasmodium falciparum proliferation (AID 504749). Also: nearly all actives have a fitted effect of over 60% in size. Also: potency is read from the fitted curve at half-maximal effect. To be noted: P. falciparum in erythrocytes, SYBR Green DNA, 72 h; series mostly up to 28.7 µM. In a few lines: (§1)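 Readout was DNA-dye fluorescence from lysed cultures, ex 485/em 535 nm. Parasitized red cells had grown 72 h with compound; data scaled between 0.29 uM artemisinin and DMSO wells and corrected using vehicle-only plates.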
(In qHTS, concentration-response curves come from the screen itself.)

The test system of a further assay is 7G8. The assay is described as above. To be noted: P. falciparum in erythrocytes, SYBR Green DNA, 72 h; series mostly up to 28.7 µM. In a few lines:
as §1

In another assay the test system is AA1029. The description is as above. To be noted: P. falciparum in erythrocytes, SYBR Green DNA, 72 h; series mostly up to 28.7 µM. A digest of the protocol: as §1
In a further assay the test system is AS120. The assay is described as above. To be noted: P. falciparum in erythrocytes, SYBR Green DNA, 72 h; series mostly up to 28.7 µM. In a few lines:
as §1

A further assay has as its system ATS95. The description is as above. To be noted: P. falciparum in erythrocytes, SYBR Green DNA, 72 h; series mostly up to 28.7 µM. In a few lines:
as §1

The test system of the next assay is C2A. Described as above. The following applies: P. falciparum in erythrocytes, SYBR Green DNA, 72 h; series mostly up to 28.7 µM. In a few lines:
as §1

For another assay, the system named is CP185. The assay is described as above. To be noted: P. falciparum in erythrocytes, SYBR Green DNA, 72 h; series mostly up to 28.7 µM. A digest of the protocol: as §1
The test system of another assay is CP192. The assay is described as above. To be noted: P. falciparum in erythrocytes, SYBR Green DNA, 72 h; series mostly up to 28.7 µM. In a few lines: as §1
A further assay relates to CP194. The description is as above. To be noted: P. falciparum in erythrocytes, SYBR Green DNA, 72 h; series mostly up to 28.7 µM. A digest of the protocol: as §1
For the next assay, the system named is CP201. The assay is described as above. To be noted: P. falciparum in erythrocytes, SYBR Green DNA, 72 h; series mostly up to 28.7 µM. A digest of the protocol:
as §1

In another assay the test system is CP203. The description is as above. To be noted: P. falciparum in erythrocytes, SYBR Green DNA, 72 h; series mostly up to 28.7 µM. In a few lines: as §1
A further assay relates to CP211. Described as above. The following applies: P. falciparum in erythrocytes, SYBR Green DNA, 72 h; series mostly up to 28.7 µM. In a few lines: as §1
Assay [1] can be described thus: NS1 protein of Zika virus - qHTS assay to identify small molecule inhibitors in human HEK 293 cells (AID 1347053). Also: nearly all actives have a fitted effect of over 55% in size. A digest of the protocol:
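HEK 293; 20 h pre-culture, 37 C/5% CO2; cpd 1 h pre-infection; ZIKV MR766, MOI = 0.5, 24 h, 37 C; TR-FRET NS1 readout (two anti-NS1 Abs); norm. to no-virus vs infected.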

The nature of assay [2]: qHTS of pediatric cancer cell lines to identify multiple opportunities for drug repurposing: Primary screen for Saos-2 cells (AID 1347097). Also: potency is read from the fitted curve at half-maximal effect; nearly all actives have a fitted effect of over 40% in size. To be noted: Saos-2 viability, CellTiter-Glo ATP luminescence, 48 h. A digest of the protocol:
(§2)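 Plated cells (500-1,000 per well, growth media) were allowed to settle for 5 hours, treated with compound dilutions for 48 hours, then lysed with CellTiter-Glo for 15 min at room temperature before luminescence reading.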

The nature of assay [3]: qHTS of pediatric cancer cell lines to identify multiple opportunities for drug repurposing: Primary screen for NB1643 cells (AID 1347099). Also: nearly all actives have a fitted effect of over 50% in size. Also: potency is read from the fitted curve at half-maximal effect. A digest of the protocol:
as §2

A short description of assay [4]: qHTS of pediatric cancer cell lines to identify multiple opportunities for drug repurposing: Primary screen for OHS-50 cells (AID 1347103). Also: potency is read from the fitted curve at half-maximal effect; nearly all actives have a fitted effect of over 40% in size. To be noted: OHS-50 osteosarcoma viability, CellTiter-Glo luminescence, 48 h. In a few lines:
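Cells (500-1,000/well) rested 5 h, then received compounds for 48 h; metabolically active cells were measured by CellTiter-Glo luminescence. Final concentrations spanned up to 46 µM (MIPE, 11-point) or 0.59 nM-46 µM (NPC, 8-point) in primary screens, 11-point in follow-ups.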

A short description of assay [5]: qHTS to identify inhibitors of the type 1 interferon - major histocompatibility complex class I in skeletal muscle: primary screen against the NCATS Pharmaceutical Collection (AID 1347407).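 Also: luminescence of HiBiT knocked into endogenous HLA-B as interferon-induced MHC class I level.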 A digest of the protocol:
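A qHTS format is used: 8-point, 1:5 compound series with 46 uM top final concentration, applied alongside 4 ng/ml IFN-beta to HLA-B*08:01-HiBiT knock-in myoblasts. Luminescence is measured after 24 h treatment.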

Assay [6] deals with Protein phosphatase 1D (Homo sapiens) (UniProt O15297). Nature of the assay: RapidFire Mass Spectrometry qHTS Assay for Modulators of WT P53-Induced Phosphatase 1 (WIP1) (AID 1347424).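 Also: amount of dephosphorylated VEPPL-S-QETFS peptide product formed by WIP1.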 In a few lines: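 10 nM WIP1 preincubated with compounds 1 hr at room temperature in pH 7.5 Tris buffer with 30 mM MgCl2, 1 mM TCEP; 2 uM VEPPL-pS-QETFS phosphopeptide for 5 min, formic acid quench; dephosphorylated product quantified by RapidFire MS against labelled standard.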

For assay [7] the target is unchanged. Description: Rhodamine-PBP qHTS Assay for Modulators of WT P53-Induced Phosphatase 1 (WIP1) (AID 1347425). In a few lines: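 Steps: enzyme with Rh-PBP sensor and compounds, room-temperature incubation of 1 hr, baseline read, addition of VEPPL-pS-QETFS (10 uM final), kinetic fluorescence reads at 525/598 nm. Activity equals final minus baseline signal.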
A short description of assay [8]: A High-Content qHTS Against Drug Library for the Identification of Small Molecules that Inhibit DYT1 Early Onset Primary Dystonia-Associated Cell Pathology (AID 1645839; calls by dose curve). A digest of the protocol: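 Flp-In T-REx 293 cells with tetracycline-inducible EGFP-delE hTOR1A (WT EGFP-hTOR1A as reference), 800 cells/well; compound added with tetracycline, 48 h at 37 C. Fixed, permeabilized cells imaged; %pathology (punctate TorsinA) primary, cell count counterscreen.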

The values below come from PubChem BioAssay (NCATS).

Results filed as inconclusive are left out. Calls of active or inactive are those of the source. Unless noted, calls follow the shape of the dose curve; as a rule, active = well fitted curve in the direction sought with a large enough effect; inconclusive = small, poorly fitted or top-dose-only effect, or another doubt; inactive = no such curve, though single readings can be large; an effect the other way counts as inactive or inconclusive.

Chain of Protein phosphatase 1D (Homo sapiens) (O15297 whole entry, looked up): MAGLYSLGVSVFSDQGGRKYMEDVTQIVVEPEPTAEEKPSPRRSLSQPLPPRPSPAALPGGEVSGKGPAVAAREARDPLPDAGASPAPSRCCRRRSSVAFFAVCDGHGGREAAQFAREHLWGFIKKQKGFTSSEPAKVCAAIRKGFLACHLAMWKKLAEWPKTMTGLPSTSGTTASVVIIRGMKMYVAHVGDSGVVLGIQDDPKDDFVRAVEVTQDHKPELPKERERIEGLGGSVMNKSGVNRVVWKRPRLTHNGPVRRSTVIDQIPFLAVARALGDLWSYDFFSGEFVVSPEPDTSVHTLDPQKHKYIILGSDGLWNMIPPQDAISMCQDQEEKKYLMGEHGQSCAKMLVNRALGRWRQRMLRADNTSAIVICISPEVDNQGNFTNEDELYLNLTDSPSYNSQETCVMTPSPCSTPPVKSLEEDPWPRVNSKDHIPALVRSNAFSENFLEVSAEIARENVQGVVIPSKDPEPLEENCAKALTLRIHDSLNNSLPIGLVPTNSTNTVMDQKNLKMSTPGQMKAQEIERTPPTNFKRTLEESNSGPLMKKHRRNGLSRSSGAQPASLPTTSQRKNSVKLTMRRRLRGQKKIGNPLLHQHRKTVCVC

On to `CCCCC(=O)N(Cc1ccc(-c2ccccc2-c2nn[nH]n2)cc1)C(C(=O)O)C(C)C` (stereo not given), for which the Potency result in the assay with 3D7, in the assay on AA1029, with AS120, in the assay with ATS95, with C2A and in the assay on CP185 was “inactive” in each case. The Potency result with CP192, in the assay on CP194, in the assay with CP201, in the assay on CP203 and in the assay on CP211 was “inactive” in each case. Further, in the assay with 7G8, the Potency was 11.2 µM (active).
Take `CS(=O)(=O)c1ccc(-c2cn3ccccc3n2)cc1`: the outcome in [1], in assay [5], in assay [6], in [7] and in assay [8] was inactive. Moreover, the Potency in assay [2] was 16.8 µM (active); in assay [4], 17.4 µM (active). For the same molecule, in assay [3], the Potency result was “inactive”.
In the case of `CCN(CC)c1ccc(C(=C2C=CC(=[N+](CC)CC)C=C2)c2cc(S(=O)(=O)O)ccc2S(=O)(=O)[O-])cc1`, the outcome in assay [1], in assay [5], in assay [6], in assay [7] and in assay [8] was inactive. The Potency in assay [2] is 21.1 µM (active); in assay [3] it was 21.1 µM (active); in assay [4], 17.4 µM (active).
As for `O=C(CC1NCCC[C@H]1O)Cn1cnc2cc(Br)c(Cl)cc2c1=O` (stereo not given in full), the Potency in the assay on 3D7 is 1 µM (active); in the assay with 7G8, 1 µM (active); in the assay with AA1029 it was 1 µM (active); in the assay on AS120, 2 µM (active); with ATS95 it was 2 µM (active); in the assay on C2A, 3.16 µM (active). The Potency with CP185 is 2.82 µM (active); with CP192, 3.38 µM (active); in the assay on CP194, 4.78 µM (active); with CP201, 3.38 µM (active); in the assay on CP203, 3.38 µM (active); with CP211, 3.38 µM (active).
